Where a chain is given by its changes, count along the chain named.
Experiments:
Assay in all cases: PBM; 200 nM protein, PBS
Details in all cases: dsDNA, one strand shown
HOXA4 [1] = target: HOXA4 (Homo sapiens, UniProt Q00056 201-287, W262R)
HOXC10 [2] = target: HOXC10 (Homo sapiens, UniProt Q9NYD6 254-340)
HOXA4 [3] = target: HOXA4 (Homo sapiens, UniProt Q00056 201-287, R217L)
ALX3 [4] = target: ALX3 (Homo sapiens, UniProt O95076 139-225, N203Q)
HOXA4 [5] = target: HOXA4 (Homo sapiens, UniProt Q00056 201-287)
HOXC10 [6] = target: HOXC10 (Homo sapiens, UniProt Q9NYD6 254-340, K271E)
ALX3 [7] = target: ALX3 (Homo sapiens, UniProt O95076 139-225)
ALX3 [8] = target: ALX3 (Homo sapiens, UniProt O95076 139-225, L168Q)
ALX3 [9] = target: ALX3 (Homo sapiens, UniProt O95076 139-225, L168V)
HOXA4 [10] = target: HOXA4 (Homo sapiens, UniProt Q00056 201-287, W262F)
ALX3 [11] = target: ALX3 (Homo sapiens, UniProt O95076 139-225, N203S)
SIX6 [12] = target: T1, SIX6 (Homo sapiens, UniProt O95475 114-200, T165P)
T1 sequence: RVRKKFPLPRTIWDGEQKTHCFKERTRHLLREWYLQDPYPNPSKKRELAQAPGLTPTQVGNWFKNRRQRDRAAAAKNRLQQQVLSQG

SIX6 [13] = target: T2, SIX6 (Homo sapiens, UniProt O95475 114-200, T139Q)
T2 sequence: T1 sequence with T26Q, P52T

PRRX1 [14] = target: PRRX1 (Homo sapiens, UniProt P54821 80-166, F113S)
NKX2-6 = target: T3, NKX2-6 (Homo sapiens, UniProt A6NCS4 118-204, R150C)
T3 sequence: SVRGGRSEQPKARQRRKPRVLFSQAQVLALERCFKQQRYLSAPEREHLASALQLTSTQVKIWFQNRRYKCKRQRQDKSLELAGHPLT

HOXD13 [15] = target: HOXD13 (Homo sapiens, UniProt P35453 263-343, T313R)
HOXD13 [16] = target: HOXD13 (Homo sapiens, UniProt P35453 263-343)
HOXD13 [17] = target: HOXD13 (Homo sapiens, UniProt P35453 263-343, T313A)
PRRX1 [18] = target: PRRX1 (Homo sapiens, UniProt P54821 80-166)
HOXC9 [19] = target: HOXC9 (Homo sapiens, UniProt P31274 178-260, K195R)
HOXA2 [20] = target: HOXA2 (Homo sapiens, UniProt O43364 129-215, R185T)
HOXC9 [21] = target: HOXC9 (Homo sapiens, UniProt P31274 178-260)
HOXC9 [22] = target: HOXC9 (Homo sapiens, UniProt P31274 178-260, R193K)
HOXA2 [23] = target: HOXA2 (Homo sapiens, UniProt O43364 129-215, R185K)
HOXC9 [24] = target: HOXC9 (Homo sapiens, UniProt P31274 178-260, R222W)
HOXA2 [25] = target: HOXA2 (Homo sapiens, UniProt O43364 129-215, Y150S)
HOXA2 [26] = target: HOXA2 (Homo sapiens, UniProt O43364 129-215)
ALX4 [27] = target: ALX4 (Homo sapiens, UniProt Q9H161 200-286)
ALX4 [28] = target: ALX4 (Homo sapiens, UniProt Q9H161 200-286, Q225E)
ALX4 (Homo sapiens, UniProt Q9H161 200-286, Q225E), sequence (Q9H161 200-286 Q225E): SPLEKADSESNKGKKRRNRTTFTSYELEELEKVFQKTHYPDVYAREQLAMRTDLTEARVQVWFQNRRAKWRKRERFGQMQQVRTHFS

HOXA4 (Homo sapiens, UniProt Q00056 201-287, W262R), sequence (Q00056 201-287 W262R): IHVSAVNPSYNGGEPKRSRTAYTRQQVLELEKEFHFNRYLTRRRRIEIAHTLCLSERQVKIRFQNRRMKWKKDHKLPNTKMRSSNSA
HOXA4 (Homo sapiens, UniProt Q00056 201-287, R217L), sequence (Q00056 201-287 R217L): as the sequence (Q00056 201-287 W262R) above, with R17L, R62W counted along it
HOXA4 (Homo sapiens, UniProt Q00056 201-287, W262F), sequence (Q00056 201-287 W262F): as the sequence (Q00056 201-287 W262R) above, with R62F counted along it
HOXA4 (Homo sapiens, UniProt Q00056 201-287), sequence (Q00056 201-287): as the sequence (Q00056 201-287 W262R) above, with R62W counted along it
PRRX1 (Homo sapiens, UniProt P54821 80-166, F113S), sequence (P54821 80-166 F113S): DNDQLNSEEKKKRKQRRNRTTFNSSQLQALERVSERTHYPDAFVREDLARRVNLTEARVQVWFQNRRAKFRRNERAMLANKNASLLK
HOXC10 (Homo sapiens, UniProt Q9NYD6 254-340), sequence (Q9NYD6 254-340): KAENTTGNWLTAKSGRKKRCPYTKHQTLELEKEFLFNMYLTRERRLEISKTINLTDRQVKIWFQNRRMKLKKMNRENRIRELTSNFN
PRRX1 (Homo sapiens, UniProt P54821 80-166), sequence (P54821 80-166): as the sequence (P54821 80-166 F113S) above, with S34F counted along it
HOXC10 (Homo sapiens, UniProt Q9NYD6 254-340, K271E), sequence (Q9NYD6 254-340 K271E): as the sequence (Q9NYD6 254-340) above, with K18E counted along it
ALX3 (Homo sapiens, UniProt O95076 139-225, N203Q), sequence (O95076 139-225 N203Q): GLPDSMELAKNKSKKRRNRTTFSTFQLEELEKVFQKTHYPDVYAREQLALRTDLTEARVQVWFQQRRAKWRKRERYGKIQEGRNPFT
HOXD13 (Homo sapiens, UniProt P35453 263-343), sequence (P35453 263-343): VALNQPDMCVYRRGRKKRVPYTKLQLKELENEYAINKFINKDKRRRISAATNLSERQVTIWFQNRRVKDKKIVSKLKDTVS
ALX3 (Homo sapiens, UniProt O95076 139-225, L168Q), sequence (O95076 139-225 L168Q): as the sequence (O95076 139-225 N203Q) above, with L30Q, Q65N counted along it
ALX3 (Homo sapiens, UniProt O95076 139-225), sequence (O95076 139-225): as the sequence (O95076 139-225 N203Q) above, with Q65N counted along it
ALX4 (Homo sapiens, UniProt Q9H161 200-286), sequence (Q9H161 200-286): as the sequence (Q9H161 200-286 Q225E) above, with E26Q counted along it
HOXA2 (Homo sapiens, UniProt O43364 129-215, Y150S), sequence (O43364 129-215 Y150S): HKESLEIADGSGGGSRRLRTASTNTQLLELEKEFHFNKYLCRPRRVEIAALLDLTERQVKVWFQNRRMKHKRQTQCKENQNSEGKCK
HOXD13 (Homo sapiens, UniProt P35453 263-343, T313R), sequence (P35453 263-343 T313R): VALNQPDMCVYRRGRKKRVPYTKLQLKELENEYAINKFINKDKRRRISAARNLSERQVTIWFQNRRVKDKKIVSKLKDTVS
HOXD13 (Homo sapiens, UniProt P35453 263-343, T313A), sequence (P35453 263-343 T313A): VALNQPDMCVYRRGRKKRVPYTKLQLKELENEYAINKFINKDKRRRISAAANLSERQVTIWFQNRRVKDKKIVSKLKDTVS
HOXA2 (Homo sapiens, UniProt O43364 129-215, R185K), sequence (O43364 129-215 R185K): as the sequence (O43364 129-215 Y150S) above, with S22Y, R57K counted along it
HOXC9 (Homo sapiens, UniProt P31274 178-260, K195R), sequence (P31274 178-260 K195R): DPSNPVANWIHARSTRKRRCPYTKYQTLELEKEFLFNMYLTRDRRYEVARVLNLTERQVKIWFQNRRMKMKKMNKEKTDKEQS
HOXA2 (Homo sapiens, UniProt O43364 129-215), sequence (O43364 129-215): as the sequence (O43364 129-215 Y150S) above, with S22Y counted along it
HOXA2 (Homo sapiens, UniProt O43364 129-215, R185T), sequence (O43364 129-215 R185T): as the sequence (O43364 129-215 Y150S) above, with S22Y, R57T counted along it
ALX3 (Homo sapiens, UniProt O95076 139-225, N203S), sequence (O95076 139-225 N203S): as the sequence (O95076 139-225 N203Q) above, with Q65S counted along it
HOXC9 (Homo sapiens, UniProt P31274 178-260), sequence (P31274 178-260): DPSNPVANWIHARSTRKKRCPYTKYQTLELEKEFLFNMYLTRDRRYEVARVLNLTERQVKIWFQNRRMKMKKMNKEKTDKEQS
HOXC9 (Homo sapiens, UniProt P31274 178-260, R222W), sequence (P31274 178-260 R222W): as the sequence (P31274 178-260) above, with R45W counted along it
HOXC9 (Homo sapiens, UniProt P31274 178-260, R193K), sequence (P31274 178-260 R193K): as the sequence (P31274 178-260) above, with R16K counted along it
ALX3 (Homo sapiens, UniProt O95076 139-225, L168V), sequence (O95076 139-225 L168V): as the sequence (O95076 139-225 N203Q) above, with L30V, Q65N counted along it

CCGGCAGG
binding signal (HOXA4 [1]): 9.95 upbm affinity estimate (log intensity, higher = more binding, comparable within an allelic series)
binding signal (HOXC10 [2]): 10.2 upbm affinity estimate (log intensity, higher = more binding, comparable within an allelic series)
binding signal (HOXA4 [3]): 9.86 upbm affinity estimate (log intensity, higher = more binding, comparable within an allelic series)
binding signal (ALX3 [4]): 7.82 upbm affinity estimate (log intensity, higher = more binding, comparable within an allelic series)
binding signal (HOXA4 [5]): 10 upbm affinity estimate (log intensity, higher = more binding, comparable within an allelic series)
binding signal (HOXC10 [6]): 9.98 upbm affinity estimate (log intensity, higher = more binding, comparable within an allelic series)
binding signal (ALX3 [7]): 7.72 upbm affinity estimate (log intensity, higher = more binding, comparable within an allelic series)
binding signal (ALX3 [8]): 7.79 upbm affinity estimate (log intensity, higher = more binding, comparable within an allelic series)
binding signal (ALX3 [9]): 7.78 upbm affinity estimate (log intensity, higher = more binding, comparable within an allelic series)
binding signal (HOXA4 [10]): 9.96 upbm affinity estimate (log intensity, higher = more binding, comparable within an allelic series)
binding signal (ALX3 [11]): 7.86 upbm affinity estimate (log intensity, higher = more binding, comparable within an allelic series)

GATCCCCC
binding signal (HOXA4 [1]): 9.9 upbm affinity estimate (log intensity, higher = more binding, comparable within an allelic series)
binding signal (SIX6 [12]): 9.3 upbm affinity estimate (log intensity, higher = more binding, comparable within an allelic series)
binding signal (HOXA4 [3]): 9.87 upbm affinity estimate (log intensity, higher = more binding, comparable within an allelic series)
binding signal (SIX6 [13]): 11.1 upbm affinity estimate (log intensity, higher = more binding, comparable within an allelic series)
binding signal (HOXA4 [5]): 9.93 upbm affinity estimate (log intensity, higher = more binding, comparable within an allelic series)
binding signal (HOXA4 [10]): 9.82 upbm affinity estimate (log intensity, higher = more binding, comparable within an allelic series)

CCCCAGGC
binding signal (HOXA4 [1]): 9.71 upbm affinity estimate (log intensity, higher = more binding, comparable within an allelic series)
binding signal (PRRX1 [14]): 9.11 upbm affinity estimate (log intensity, higher = more binding, comparable within an allelic series)
binding signal (HOXA4 [3]): 9.7 upbm affinity estimate (log intensity, higher = more binding, comparable within an allelic series)
binding signal (NKX2-6): 9.25 upbm affinity estimate (log intensity, higher = more binding, comparable within an allelic series)
binding signal (HOXD13 [15]): 9.43 upbm affinity estimate (log intensity, higher = more binding, comparable within an allelic series)
binding signal (HOXD13 [16]): 9.37 upbm affinity estimate (log intensity, higher = more binding, comparable within an allelic series)
binding signal (HOXA4 [5]): 9.62 upbm affinity estimate (log intensity, higher = more binding, comparable within an allelic series)
binding signal (HOXD13 [17]): 9.53 upbm affinity estimate (log intensity, higher = more binding, comparable within an allelic series)
binding signal (HOXA4 [10]): 9.76 upbm affinity estimate (log intensity, higher = more binding, comparable within an allelic series)
binding signal (PRRX1 [18]): 9.25 upbm affinity estimate (log intensity, higher = more binding, comparable within an allelic series)

CAGGCTTC
binding signal (HOXA4 [1]): 9.89 upbm affinity estimate (log intensity, higher = more binding, comparable within an allelic series)
binding signal (HOXC9 [19]): 9.38 upbm affinity estimate (log intensity, higher = more binding, comparable within an allelic series)
binding signal (HOXC10 [2]): 9.9 upbm affinity estimate (log intensity, higher = more binding, comparable within an allelic series)
binding signal (PRRX1 [14]): 9.37 upbm affinity estimate (log intensity, higher = more binding, comparable within an allelic series)
binding signal (HOXA2 [20]): 7.14 upbm affinity estimate (log intensity, higher = more binding, comparable within an allelic series)
binding signal (HOXA4 [3]): 9.71 upbm affinity estimate (log intensity, higher = more binding, comparable within an allelic series)
binding signal (HOXC9 [21]): 9.43 upbm affinity estimate (log intensity, higher = more binding, comparable within an allelic series)
binding signal (HOXC9 [22]): 9.37 upbm affinity estimate (log intensity, higher = more binding, comparable within an allelic series)
binding signal (HOXA2 [23]): 10.5 upbm affinity estimate (log intensity, higher = more binding, comparable within an allelic series)
binding signal (HOXA4 [5]): 9.69 upbm affinity estimate (log intensity, higher = more binding, comparable within an allelic series)
binding signal (HOXC10 [6]): 9.96 upbm affinity estimate (log intensity, higher = more binding, comparable within an allelic series)
binding signal (HOXC9 [24]): 9.74 upbm affinity estimate (log intensity, higher = more binding, comparable within an allelic series)
binding signal (HOXA2 [25]): 10.4 upbm affinity estimate (log intensity, higher = more binding, comparable within an allelic series)
binding signal (HOXA4 [10]): 9.89 upbm affinity estimate (log intensity, higher = more binding, comparable within an allelic series)
binding signal (PRRX1 [18]): 9.5 upbm affinity estimate (log intensity, higher = more binding, comparable within an allelic series)
binding signal (HOXA2 [26]): 7.25 upbm affinity estimate (log intensity, higher = more binding, comparable within an allelic series)

CCGAAGGC
binding signal (HOXA4 [1]): 9.78 upbm affinity estimate (log intensity, higher = more binding, comparable within an allelic series)
binding signal (ALX4 [27]): 8.05 upbm affinity estimate (log intensity, higher = more binding, comparable within an allelic series)
binding signal (ALX4 [28]): 8.35 upbm affinity estimate (log intensity, higher = more binding, comparable within an allelic series)
binding signal (HOXA4 [3]): 9.88 upbm affinity estimate (log intensity, higher = more binding, comparable within an allelic series)
binding signal (HOXA4 [5]): 9.96 upbm affinity estimate (log intensity, higher = more binding, comparable within an allelic series)
binding signal (HOXA4 [10]): 9.89 upbm affinity estimate (log intensity, higher = more binding, comparable within an allelic series)

Reference: paper PMC11006913
